Inhibition data for 60 molecules are collected here from ChEMBL document CHEMBL1157539, “Thousands of chemical starting points for antimalarial lead identification” (Nature, 2010).

What all share (type): functional
Assay [1] has as its system Plasmodium falciparum. Nature of the assay: GSK_TCMDC: Inhibition of Plasmodium falciparum 3D7 in whole red blood cells, using parasite LDH activity as an index of growth. Test compounds present at 2uM.
Assay [2] relates to Plasmodium falciparum. Nature of the assay: GSK_TCMDC: Inhibition of Plasmodium falciparum Dd2 in whole red blood cells, using parasite LDH activity as an index of growth. Test compounds present at 2uM.
The subject of assay [3] is HepG2. The experiment in a line: GSK_TCMDC: Percent inhibition of human HepG2 cell line. Test compounds present at 10uM.

In general, Inhibition refers to the change of the read-out against control, counted positive when it falls. Low readings indicate a response near the control, high ones a response far below the control. With `Cc1cc(-c2nc3ccc(CN4CCN(C)CC4)cc3[nH]2)nn1Cc1cc(Cl)ccc1OCc1ccccc1.Cl`, the Inhibition in assay [1] is recorded as 100%; in assay [2], 52%; in assay [3] it was 3%.
Taken in the same sequence, the figures for `CCCCCCc1cnc2nc(N)nc(N)c2c1C` were 93%, 20% and 67%.
Taken in the same sequence, the figures for `c1ccn2c(-c3ncnc(NCc4ccc5c(c4)CCO5)n3)cnc2c1` were 86%, 47% and 12%.
Regarding `Cc1cc(Cl)c(S(=O)(=O)N2CCc3ccccc32)cc1OCC(=O)NC1CCCCC1`, the Inhibition turned out to be 100% in assay [1], 93% in assay [2] and 28% in assay [3].
Taken in the same sequence, the figures for `Cc1ccc(C(=O)Nc2ccc(Nc3ccnc4cc(-c5nccs5)ccc34)cc2O)cc1.Cl` were 100%, 100% and 100%.
Turning to `C#CCCC(=O)Nc1cccc(-c2cccc(-c3nc4cccc(C)c4[nH]3)c2)c1`, the Inhibition came out at 97% in assay [1], 29% in assay [2] and 30% in assay [3].
For the molecule `Cc1cccc2nc(-c3cccc(-c4cccc(NC(=O)CC5NC(=O)c6ccccc65)c4)c3)[nH]c12` (stereo not given), the Inhibition was 92% in assay [1], 49% in assay [2] and 8% in assay [3].
For `CC1CCCC(NC(=O)CCOc2ccccc2)C1` (stereo not given), the Inhibition in assay [1] was 96%; in assay [2] it was 32%; in assay [3], 0%.
Taken in the same sequence, the figures for `CCNC(=O)Nc1cccc(-c2cccc(-c3nc4cccc(C)c4[nH]3)c2)c1` were 85%, 31% and 7%.
Taken in the same sequence, the figures for `COc1ccc(CNc2cc(C)nc3sc4c(c23)CCC2(C4)OCCO2)cc1` were 96%, 2% and 4%.
Take `O=C(Cc1c[nH]cn1)Nc1cccc(-c2ccc(-c3nc4cc(F)ccc4[nH]3)cc2)c1`: the Inhibition in assay [1] is reported as 100%; in assay [2], 84%; in assay [3], 4%.
With `Cc1cccc(C=NN=c2cc(C)[nH]c3ccc(F)cc23)n1`, the results for the Inhibition in assay [1], in assay [2] and in assay [3] were 95%, 45% and 1%, respectively.
Take `COc1ccc(NC2=C(c3ccccc3)C(=O)c3ccccc32)cn1`: the figures for the Inhibition in assay [1], in assay [2] and in assay [3] were 96%, 84% and 0%, respectively.
As for `COc1ccc2nccc([C@@H](O)CN3CCC(NC(=O)C(c4cc5ccccc5o4)N4CCN(C(c5ccccc5)c5ccccc5)CC4)CC3)c2c1` (stereo not given in full), the Inhibition in assay [1] came to 100%; in assay [2] it was 100%; in assay [3], 18%.
Consider `O=C(Nc1ccccc1)N(Cc1ccc(-c2ccc(CNC3CCCC3)cc2)cc1)C1CCN(Cc2ccccc2)CC1.O=C(O)C(F)(F)F`, for which the Inhibition was found to be 100% in assay [1], 61% in assay [2] and 34% in assay [3].
Regarding `O=C(NCCN1CCCC1)c1ccc(-c2cccc(-c3nc4cc(F)ccc4[nH]3)c2)cc1`, the Inhibition in assay [1] came out at 100%; in assay [2], 2%; in assay [3], 29%.
As to `c1ccc2[nH]c(-c3ccc(-c4ccc(CN5CCC(N6CCCCC6)CC5)cc4)s3)nc2c1`, the Inhibition in assay [1] is 99%; in assay [2], 100%; in assay [3], 26%.
Turning to `Cl.NOCCCOc1ccccc1`, the Inhibition in assay [1] was 100%; in assay [2], 0%; in assay [3], 20%.
As to `Cc1ccc(Nc2nc(-c3ccccn3)cs2)nc1`, the Inhibition in assay [1] is given as 94%; in assay [2] it was 97%; in assay [3] it was 60%.
Turning to `CC(C)N1CCC(N(Cc2ccc(-c3ccc(C(F)(F)F)cc3)cc2)C(=O)Cn2c(CCc3cccc(F)c3F)cc(=O)c3c2CCC3)CC1.O=C(O)C(O)C(O)C(=O)O`, the Inhibition in assay [1] was found to be 100%; in assay [2], 62%; in assay [3], 30%.
For `CC(C)CCNCc1ccc(OCc2cccc(COc3ccc(CNCCC(C)C)cc3I)c2)c(I)c1.Cl`, the Inhibition is 91% in assay [1], 49% in assay [2] and 99% in assay [3].
For the molecule `Cc1cccc2nc(-c3cccc(-c4ccc(NC(=O)C5CCCO5)cc4)c3)[nH]c12` (stereo not given), the values for the Inhibition in assay [1], in assay [2] and in assay [3] were 91%, 13% and 10%, respectively.
Turning to `COc1ccc(-c2ccc(NC(=O)c3cccc(C#N)c3)cc2)cc1CN1CCC(O)CC1.O=C(O)C(F)(F)F`, the Inhibition in assay [1] is 100%; in assay [2] it was 84%; in assay [3] it was 21%.
For the molecule `C[C@@H](Oc1cc(-n2cnc3ccc(OCC4CCN(S(C)(=O)=O)CC4)cc32)sc1C(N)=O)c1ccccc1C(F)(F)F`, the figures for the Inhibition in assay [1], in assay [2] and in assay [3] were 84%, 50% and 31%, respectively.
With `CCc1nc2c(cnn2CC)c(NC2CCOCC2)c1CNC(=O)N1CCOCC1`, the results for the Inhibition in assay [1], in assay [2] and in assay [3] were 98%, 48% and 0%, respectively.
For the molecule `Cl.c1ccc2c(C3CCN(CCCCOc4ccc5c(c4)CCN(CC4CC4)CC5)CC3)c[nH]c2c1`, the Inhibition in assay [1] worked out at 99%; in assay [2] it was 97%; in assay [3], 74%.
As for `COc1ccccc1CNC(=O)c1ccc(N2CCN(c3ccncc3)CC2)cn1.O=C(O)C(F)(F)F`, the values for the Inhibition in assay [1], in assay [2] and in assay [3] were 96%, 17% and 16%, respectively.
For the molecule `O=C(c1cc2nc3c(c(C(F)(F)F)n2n1)CCc1ccccc1-3)N1CCN2CCCC2C1` (stereo not given), the Inhibition is on record as 94% in assay [1], 3% in assay [2] and 0% in assay [3].
Turning to `O=C(NCCc1ccccc1)N(Cc1ccccc1-c1ccc(CNC2CCCC2)cc1)C1CCN(Cc2ccccc2)CC1.O=C(O)C(F)(F)F`, the figures for the Inhibition in assay [1], in assay [2] and in assay [3] were 96%, 95% and 96%, respectively.
As to `O=C(NC1CCCCN(Cc2ccc3c(c2)OCCO3)C1)c1cc(-c2ccccc2F)cs1.O=C(O)C(F)(F)F` (stereo not given), the Inhibition in assay [1] is reported as 92%; in assay [2] it was 19%; in assay [3], 8%.
Turning to `Cl.O=S(=O)(c1cccc(F)c1)c1ccc(Nc2ncnc3cc(Br)sc23)cc1Cl`, the results for the Inhibition in assay [1], in assay [2] and in assay [3] were 86%, 11% and 20%, respectively.
With `COc1ccc(-n2nc(C)c3c2NC(=O)CC3c2ccccc2OCc2ccc(F)cc2)cc1` (stereo not given), the Inhibition in assay [1] is given as 93%; in assay [2], 65%; in assay [3] it was 53%.
As for `O=C(NCC1CCC(C(=O)NCCc2ccc(Cl)c(Cl)c2)CC1)c1ccc(O)c(-c2ccc(Cl)c(Cl)c2)c1` (stereo not given), the results for the Inhibition in assay [1], in assay [2] and in assay [3] were 94%, 12% and 0%, respectively.
Take `Cc1ccc(NC(=O)N2CCCN(CCCCCNC(=O)/C=C/c3ccc(Cl)c(Cl)c3)CC2)cc1C`: the values for the Inhibition in assay [1], in assay [2] and in assay [3] were 100%, 4% and 62%, respectively.
On to `O=C(Nc1cccc(C(F)(F)F)c1)Nc1ccc(F)c([N+](=O)[O-])c1`, for which the Inhibition in assay [1] stood at 100%; in assay [2] it was 100%; in assay [3] it was 43%.
On to `COc1cc(Cc2cnc(N)nc2N)ccc1OCc1ccc(-c2ccccc2C#N)cc1`, for which the Inhibition in assay [1] was 93%; in assay [2], 3%; in assay [3] it was 32%.
As for `COC(=O)c1cccc(CNCc2cccc(-c3cccc(-c4nc5cc(C(F)(F)F)ccc5[nH]4)c3)c2)c1.O=C(O)C(F)(F)F`, the Inhibition was 100% in assay [1], 69% in assay [2] and 7% in assay [3].
With `CC[C@]1(C)C[C@@H](NC(=O)NC(=O)c2ccc(OC)cc2)[C@]2(C)[C@H](C)CC[C@]3(CCC(=O)[C@H]32)[C@@H](C)[C@@H]1OC(=O)NC(=O)c1ccc(OC)cc1`, the Inhibition in assay [1] turned out to be 100%; in assay [2] it was 98%; in assay [3] it was 10%.
Take `O=C(O)C(F)(F)F.c1ccc(-n2ncc(CNCc3ccc(-c4cccc(-c5nc6ccccc6[nH]5)c4)cc3)n2)cc1`: the values for the Inhibition in assay [1], in assay [2] and in assay [3] were 94%, 9% and 21%, respectively.
`CN1CCN(CCCNCc2ccccc2-c2cccc(CNCc3ccc4c(c3)OCO4)c2)CC1.O=C(O)C(F)(F)F`: the figures for the Inhibition in assay [1], in assay [2] and in assay [3] were 100%, 7% and 34%, respectively.
`CCn1c(Sc2ccc(C#N)c([N+](=O)[O-])c2)nnc1-c1cccc(Cl)c1`: the Inhibition in assay [1] is 95%; in assay [2], 88%; in assay [3], 0%.
Regarding `c1ccc(-c2cc3cccc(-c4nc5cnccc5[nH]4)c3o2)cc1`, the Inhibition is 100% in assay [1], 95% in assay [2] and 37% in assay [3].
With `O=C(O)C(F)(F)F.c1cc(CN2CCCCC2)cc(-c2csc(-c3nc4ccccc4[nH]3)c2)c1`, the Inhibition in assay [1] stood at 90%; in assay [2], 16%; in assay [3], 26%.
On to `Cc1nc2ccc3ccc(CNc4ccc(C(=O)CC(CCC(=O)O)C(=O)O)cc4)cc3c2c(=O)[nH]1.[Cl-].[Na+]` (stereo not given), for which the Inhibition came out at 95% in assay [1], 96% in assay [2] and 51% in assay [3].
For `O=C(Nc1cccc(-c2cccc(-c3nc4cc(F)ccc4[nH]3)c2)c1)c1c[nH]cn1` the same measures were 100%, 87% and 13%.
On to `O=[N+]([O-])c1ccccc1/C=N/Nc1ccnc2cc(Cl)ccc12`, for which the Inhibition in assay [1] amounted to 100%; in assay [2], 89%; in assay [3], 0%.
With `O=C(Nc1ccc(OC2CCN(Cc3ccccc3)CC2)c(Cl)c1)c1ccc(F)cc1.O=C(O)C(F)(F)F`, the figures for the Inhibition in assay [1], in assay [2] and in assay [3] were 94%, 92% and 30%, respectively.
Take `O=C(NCCCCCCNCc1ccc(-c2ccccc2)cc1)Nc1ccc(Cl)c(Cl)c1`: the figures for the Inhibition in assay [1], in assay [2] and in assay [3] were 90%, 2% and 14%, respectively.
For the molecule `CCc1ccc(C2=Nn3c(nnc3-c3cccs3)SC2)cc1`, the Inhibition in assay [1] is 93%; in assay [2], 20%; in assay [3] it was 9%.
As for `CN(CCCc1c[nH]c2ccccc12)CC1CCN(C(=O)/C=C/c2ccc(Cl)c(Cl)c2)CC1`, the results for the Inhibition in assay [1], in assay [2] and in assay [3] were 99%, 25% and 37%, respectively.
As to `CCN(CC)CCN(Cc1ccc(-c2ccc(C(F)(F)F)cc2)cc1)C(=O)Cn1c(CCc2ccc(F)c(F)c2F)nc(=O)c2ccc(F)cc21.O=C(O)C(O)C(O)C(=O)O`, the figures for the Inhibition in assay [1], in assay [2] and in assay [3] were 98%, 46% and 19%, respectively.
For `COc1ccc2nc(N3CCNCC3)nc(NCCCc3ccccc3)c2c1.Cl` the same measures were 100%, 43% and 31%.
As to `CC(C)(C)c1cc(C(=O)Nc2ccc(C(=N)N)cc2)c(O)c(C(C)(C)C)c1.O=C(O)C(F)(F)F`, the figures for the Inhibition in assay [1], in assay [2] and in assay [3] were 100%, 88% and 4%, respectively.
Turning to `Cc1ccc2c(=NN=Cc3ccc(N(C)C)cc3)cc(C)[nH]c2c1`, the Inhibition in assay [1] amounted to 99%; in assay [2], 46%; in assay [3] it was 0%.
Taken in the same sequence, the figures for `CN1CCN(Cc2cccc(-c3ccc4c(Nc5ccc(F)cc5Cl)ccnc4c3)c2)CC1` were 100%, 100% and 20%.
Regarding `CN1CCC(Oc2ccc(CN3CC[C@H](NC(=O)c4cccc(C#N)c4)C3)c3ccccc23)C1.O=C(O)C(F)(F)F` (stereo not given in full), the Inhibition in assay [1] stood at 97%; in assay [2], 30%; in assay [3], 10%.
Regarding `Br.CCCOc1ccc(CCCON2C(N)=NC(N)=NC2(C)C)cc1`, the figures for the Inhibition in assay [1], in assay [2] and in assay [3] were 95%, 94% and 65%, respectively.
As to `Cc1nnsc1C(=O)Nc1cccc(-c2ccc(-c3nc4cccc(C)c4[nH]3)s2)c1`, the Inhibition in assay [1] was 100%; in assay [2] it was 44%; in assay [3] it was 46%.
As to `CC(=O)Nc1ccc(CN2Cc3ccc(NC(=O)Nc4ccc(Oc5ccccc5)cc4)cc3C2)s1`, the Inhibition in assay [1] came to 91%; in assay [2], 25%; in assay [3], 9%.
Turning to `Cc1nnc2c(NC(=O)/C=C/c3ccc(OC(F)(F)F)cc3)cc3cc(Cl)ccc3n12`, the Inhibition was 94% in assay [1], 99% in assay [2] and 19% in assay [3].
